Experimental findings from paper PMC9911399, “Two distinct binding modes provide the RNA-binding protein RbFox with extraordinary sequence specificity” are described below.

Positions count from the first letter of the chain named. Whole data set: some 16,000 sequences, median “ka relative to ugcaugu” near 0.0091, cut for the highest 2% near 0.032. The list comes from a sample in which the highest values are over-represented; it also holds similar and randomly drawn sequences.

Sequences and labels used below:
T1: RBFOX1 RRM (Homo sapiens, UniProt Q9NWB1 109-208)
T1 sequence: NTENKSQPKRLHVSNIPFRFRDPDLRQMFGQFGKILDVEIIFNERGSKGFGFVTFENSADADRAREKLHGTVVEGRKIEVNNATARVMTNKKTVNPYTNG

B1: CUGAUGG (DNA:RNA)
RNA: GGGAGACCGGAAUUCAGAUUGUCCCUGAUGGUUAAAUCCCGUCGUAGCCACCA
DNA 1: CAATCTGAATTCCGGTCTCCC
DNA 2: TGGTGGCTACGACGGGATT
B2: AGAACUG (DNA:RNA)
RNA: B1 RNA with C25A, U26G, G27A, U29C, G30U
DNA 1: CAATCTGAATTCCGGTCTCCC
DNA 2: TGGTGGCTACGACGGGATT
B3: GCAAAGC (DNA:RNA)
RNA: B1 RNA with C25G, U26C, G27A, U29A, G31C
DNA 1: CAATCTGAATTCCGGTCTCCC
DNA 2: TGGTGGCTACGACGGGATT
B4: UUGCGGA (DNA:RNA)
RNA: B1 RNA with C25U, A28C, U29G, G31A
DNA 1: CAATCTGAATTCCGGTCTCCC
DNA 2: TGGTGGCTACGACGGGATT
B5: GCGGGCU (DNA:RNA)
RNA: B1 RNA with C25G, U26C, A28G, U29G, G30C, G31U
DNA 1: CAATCTGAATTCCGGTCTCCC
DNA 2: TGGTGGCTACGACGGGATT
B6: CCGGGCU (DNA:RNA)
RNA: B1 RNA with U26C, A28G, U29G, G30C, G31U
DNA 1: CAATCTGAATTCCGGTCTCCC
DNA 2: TGGTGGCTACGACGGGATT
B7: CGGGCUU (DNA:RNA)
RNA: B1 RNA with U26G, A28G, U29C, G30U, G31U
DNA 1: CAATCTGAATTCCGGTCTCCC
DNA 2: TGGTGGCTACGACGGGATT
B8: GGGCUUU (DNA:RNA)
RNA: B1 RNA with C25G, U26G, A28C, G30U, G31U
DNA 1: CAATCTGAATTCCGGTCTCCC
DNA 2: TGGTGGCTACGACGGGATT
B9: CGGCUUU (DNA:RNA)
RNA: B1 RNA with U26G, A28C, G30U, G31U
DNA 1: CAATCTGAATTCCGGTCTCCC
DNA 2: TGGTGGCTACGACGGGATT
B10: GGGGCUU (DNA:RNA)
RNA: B1 RNA with C25G, U26G, A28G, U29C, G30U, G31U
DNA 1: CAATCTGAATTCCGGTCTCCC
DNA 2: TGGTGGCTACGACGGGATT
B11: GGCUUUU (DNA:RNA)
RNA: B1 RNA with C25G, U26G, G27C, A28U, G30U, G31U
DNA 1: CAATCTGAATTCCGGTCTCCC
DNA 2: TGGTGGCTACGACGGGATT
B12: CGGGGCU (DNA:RNA)
RNA: B1 RNA with U26G, A28G, U29G, G30C, G31U
DNA 1: CAATCTGAATTCCGGTCTCCC
DNA 2: TGGTGGCTACGACGGGATT
B13: GGGGGCU (DNA:RNA)
RNA: B1 RNA with C25G, U26G, A28G, U29G, G30C, G31U
DNA 1: CAATCTGAATTCCGGTCTCCC
DNA 2: TGGTGGCTACGACGGGATT
B14: GUGGGCU (DNA:RNA)
RNA: B1 RNA with C25G, A28G, U29G, G30C, G31U
DNA 1: CAATCTGAATTCCGGTCTCCC
DNA 2: TGGTGGCTACGACGGGATT
B15: CGUCAGA (DNA:RNA)
RNA: B1 RNA with U26G, G27U, A28C, U29A, G31A
DNA 1: CAATCTGAATTCCGGTCTCCC
DNA 2: TGGTGGCTACGACGGGATT
B16: GGAGUGG (DNA:RNA)
RNA: B1 RNA with C25G, U26G, G27A, A28G
DNA 1: CAATCTGAATTCCGGTCTCCC
DNA 2: TGGTGGCTACGACGGGATT
B17: ACAUGGG (DNA:RNA)
RNA: B1 RNA with C25A, U26C, G27A, A28U, U29G
DNA 1: CAATCTGAATTCCGGTCTCCC
DNA 2: TGGTGGCTACGACGGGATT
B18: CCUAGUG (DNA:RNA)
RNA: B1 RNA with U26C, G27U, U29G, G30U
DNA 1: CAATCTGAATTCCGGTCTCCC
DNA 2: TGGTGGCTACGACGGGATT
B19: AAUUAGC (DNA:RNA)
RNA: B1 RNA with C25A, U26A, G27U, A28U, U29A, G31C
DNA 1: CAATCTGAATTCCGGTCTCCC
DNA 2: TGGTGGCTACGACGGGATT
B20: UUUAACA (DNA:RNA)
RNA: B1 RNA with C25U, G27U, U29A, G30C, G31A
DNA 1: CAATCTGAATTCCGGTCTCCC
DNA 2: TGGTGGCTACGACGGGATT

The target in the test is T1, RBFOX1 RRM. Put plainly: EMSA; HiTS-Eq, 1 nM pool, 10 min; buffer printed only for the single-RNA assays: 10 mM Tris pH 7.5, 150 mM NaCl, 3.4 mM EDTA, 0.001% NP-40, 30 C. Conditions: tags: His6 N-terminal (pET28a); label: 5' 32P. In outline: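 A pool of RNA with 7 randomized nucleotides, 5′-radiolabelled and with DNA-annealed flanks, was equilibrated at 1 nM for 10 min in 50 µL with purified RbFox RRM, wild type or mutant, across increasing protein concentrations. Free RNA was separated by 8% native PAGE, excised, reverse-transcribed, barcoded by PCR and sequenced. Relative association constants were obtained from read-count changes of each RNA species versus the control reaction and normalised to the cognate motif.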
In the case of B1, the binding signal is 0.0123 KA relative to UGCAUGU.

On to B2, for which the binding signal was 0.0109 KA relative to UGCAUGU.

B3: the binding signal was 0.0111 KA relative to UGCAUGU. The value for B4 was 0.0101 KA relative to UGCAUGU; that for B5 was 0.0197 KA relative to UGCAUGU; that for B6 was 0.00883 KA relative to UGCAUGU.

On to B7, for which the binding signal is 0.0317 KA relative to UGCAUGU. As to B8, the binding signal is 0.0244 KA relative to UGCAUGU. In the case of B9, the binding signal was 0.0187 KA relative to UGCAUGU. With B10, the binding signal was 0.033 KA relative to UGCAUGU.

Regarding B11, the binding signal was 0.0115 KA relative to UGCAUGU. As for B12, the binding signal was 0.0294 KA relative to UGCAUGU. In the case of B13, the binding signal is 0.0377 KA relative to UGCAUGU. Regarding B14, the binding signal was 0.0216 KA relative to UGCAUGU.

As to B15, the binding signal was 0.00954 KA relative to UGCAUGU.

Take B16: the binding signal was 0.0151 KA relative to UGCAUGU. In the case of B17, the binding signal is 0.0064 KA relative to UGCAUGU. In the case of B18, the binding signal is 0.00931 KA relative to UGCAUGU. For B19, the binding signal was 0.00552 KA relative to UGCAUGU. For B20, the binding signal was 0.00144 KA relative to UGCAUGU.
